Among the test systems are HCT-15 colon; HT29 colon; SNB-75 CNS; SNB-19 CNS; U251 CNS; PC-3 prostate; SK-MEL-5 melanoma; UACC-62 melanoma; LOX IMVI melanoma; SK-MEL-28 melanoma; SK-MEL-2 melanoma; EKVX NSCLC; SN12C renal; UO-31 renal; TK-10 renal; ACHN renal; CAKI-1 renal; A498 renal; MOLT-4 leukemia; CCRF-CEM leukemia.
What all share (assay): NCI-60 one-dose screen, 48 h (100 = growth as untreated, 0 = no growth, -100 = all killed)
What all share (conditions): 10 µM unless noted

Experimental findings from PubChem BioAssay (NCI) are described below.

Compounds without any hit were thinned out: in the full panel of roughly 83,000, 20% have a hit.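 48-hour exposure, single concentration, 96-well plates; percent growth endpoint where 0 means no net growth. Active: below 10.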 Unmarked numbers belong to inactive results. The source made the active and inactive calls.

As to `Nc1ncnc2c1C(c1ccc([N+](=O)[O-])cc1)c1sc3c(F)cccc3c1O2` (stereo unspecified), the growth in the experiment on HCT-15 colon was 102%; with HT29 colon it was 112%; in the experiment with SNB-75 CNS it was 97%; with SNB-19 CNS, 102%; in the experiment with U251 CNS, 92.4%; in the experiment with PC-3 prostate, 91.6%. For the same compound, the growth is 98.4% with SK-MEL-5 melanoma; 81% with UACC-62 melanoma; 84.2% with LOX IMVI melanoma; 106% in the experiment with SK-MEL-28 melanoma; 107% in the experiment with SK-MEL-2 melanoma; 98.4% with EKVX NSCLC. Moreover, the growth with SN12C renal is 97.1%; in the experiment on UO-31 renal, 68.4%; in the experiment on TK-10 renal, 129%; in the experiment on ACHN renal, 89.8%; with CAKI-1 renal, 74.9%; with A498 renal it was 97.8%. Besides, the growth in the experiment with MOLT-4 leukemia is 93.4%.
As to `CCN(CC)CC(=O)Nc1ccc2ncnc(Nc3ccc(Oc4cccc(F)c4)c(Cl)c3)c2c1`, the growth in the experiment with HCT-15 colon was 17.6%; in the experiment on HT29 colon it was 14.4%; with SNB-75 CNS, 66.4%; in the experiment on SNB-19 CNS, 72.2%; with U251 CNS, 45.2%; in the experiment with PC-3 prostate it was 44.7%. The growth was 58.4% in the experiment with SK-MEL-5 melanoma; 86.9% in the experiment with UACC-62 melanoma; -42% (active) in the experiment on LOX IMVI melanoma; 81.3% with SK-MEL-28 melanoma; 90.9% in the experiment with SK-MEL-2 melanoma; 42.8% with EKVX NSCLC. Further, the growth with SN12C renal was 67.8%; in the experiment with UO-31 renal it was 22%; in the experiment with TK-10 renal, 51.9%; in the experiment on ACHN renal, 41.6%; in the experiment on CAKI-1 renal, 46.6%; with A498 renal, 44.2%. In the experiment with MOLT-4 leukemia, the growth is 41.8%.
For `Nc1nc2ccccc2c2c(=O)c3ccc(Cl)cc3sc12`, the growth is 101% in the experiment with HCT-15 colon; 98% in the experiment on HT29 colon; 96.3% with SNB-75 CNS; 102% in the experiment on SNB-19 CNS; 84.8% in the experiment with U251 CNS; 89.9% in the experiment with PC-3 prostate. For the same compound, the growth in the experiment on SK-MEL-5 melanoma was 104%; in the experiment on UACC-62 melanoma, 92.5%; in the experiment on LOX IMVI melanoma it was 98%; in the experiment on SK-MEL-28 melanoma, 110%; with SK-MEL-2 melanoma it was 106%; in the experiment on EKVX NSCLC, 89.2%. Besides, the growth was 91.3% in the experiment with SN12C renal; 96.1% in the experiment with UO-31 renal; 130% in the experiment with TK-10 renal; 83.6% with ACHN renal; 89% with CAKI-1 renal; 99.7% in the experiment with A498 renal. Besides, in the experiment with MOLT-4 leukemia, the growth is 93.6%.
Regarding `COc1cc(/C=C2\CCC/C(=C\c3cc(CN4CCCC4)c(O)c(OC)c3)C2=O)cc(CN2CCCC2)c1O`, the growth is 16.3% in the experiment on HCT-15 colon; -46.2% (active) in the experiment with HT29 colon; 20.3% with SNB-75 CNS; 44.7% in the experiment on SNB-19 CNS; 25.3% in the experiment with U251 CNS; 31.2% with PC-3 prostate. Besides, the growth with SK-MEL-5 melanoma is 71.1%; in the experiment with UACC-62 melanoma it was 88.6%; with LOX IMVI melanoma it was 9.9% (active); in the experiment on SK-MEL-28 melanoma, 92.2%; in the experiment on SK-MEL-2 melanoma, 82.6%; in the experiment with EKVX NSCLC, 32.4%. Also, the growth in the experiment on SN12C renal is 30.3%; in the experiment on UO-31 renal it was 47.4%; in the experiment with TK-10 renal it was 70.1%; in the experiment on ACHN renal it was 48.2%; with CAKI-1 renal, 55.2%; in the experiment with A498 renal, 85.3%. Moreover, the growth was 17.6% with CCRF-CEM leukemia and 4.58% (active) with MOLT-4 leukemia.
In the case of `O=C(CN1C(=O)S/C(=C\C(Cl)=C\c2ccccc2)C1=O)NCCCn1ccnc1`, the growth in the experiment with HCT-15 colon was 1.15% (active); in the experiment on HT29 colon it was 10.5%; in the experiment with SNB-75 CNS it was 32%; in the experiment on SNB-19 CNS, 57.5%; in the experiment with U251 CNS it was 45.6%; in the experiment on PC-3 prostate it was 45.8%. The growth was 64.1% in the experiment on SK-MEL-5 melanoma; 18.8% with UACC-62 melanoma; -52.3% (active) with LOX IMVI melanoma; 12.4% with SK-MEL-28 melanoma; 38.2% in the experiment with SK-MEL-2 melanoma; 41.2% in the experiment with EKVX NSCLC. Moreover, the growth in the experiment with SN12C renal was 26.1%; with UO-31 renal, 48.7%; in the experiment on TK-10 renal, 36.2%; in the experiment on ACHN renal, 5.51% (active); in the experiment on CAKI-1 renal it was 50.5%; with A498 renal, 95.7%. In addition, in the experiment on MOLT-4 leukemia, the growth was 6.18% (active).
`COc1ccc2c(O)c(/C=C3\N=Nc4nc(C)ccc43)oc2c1CC1CCNCC1`: the growth with HCT-15 colon was 93.3%; with HT29 colon it was 31.6%; with SNB-75 CNS, 25.2%; with SNB-19 CNS it was 57.5%; in the experiment on U251 CNS, 21.4%; in the experiment on PC-3 prostate, 69.2%. Besides, the growth in the experiment on SK-MEL-5 melanoma is 81.1%; in the experiment with UACC-62 melanoma, -26.3% (active); in the experiment on LOX IMVI melanoma, 5.08% (active); in the experiment on SK-MEL-28 melanoma it was -68.4% (active); in the experiment on SK-MEL-2 melanoma it was 95.5%; in the experiment with EKVX NSCLC, 63.4%. The growth in the experiment with SN12C renal is 60.3%; with UO-31 renal, 70.6%; in the experiment with TK-10 renal it was 79.1%; in the experiment on ACHN renal, 69.2%; in the experiment with CAKI-1 renal, 83.1%; in the experiment with A498 renal, 44.7%. For the same compound, the growth in the experiment with CCRF-CEM leukemia is 63.3%; in the experiment on MOLT-4 leukemia, 48.1%.
Consider `Cc1ccc(-c2nc3nc(-c4ccccc4)nc(N4CCCNCC4)c3o2)cc1`, for which the growth with HCT-15 colon is -81.5% (active); in the experiment with HT29 colon, -86.1% (active); with SNB-75 CNS, -59.8% (active); in the experiment on SNB-19 CNS it was 25.9%; in the experiment with U251 CNS, -84.9% (active); in the experiment with PC-3 prostate, -88.9% (active). In addition, the growth with SK-MEL-5 melanoma was -57.3% (active); in the experiment on UACC-62 melanoma it was -81.4% (active); in the experiment with LOX IMVI melanoma it was -89.8% (active); with SK-MEL-28 melanoma, -89.3% (active); in the experiment on SK-MEL-2 melanoma, -2.85% (active); with EKVX NSCLC, 39%. Moreover, the growth in the experiment on SN12C renal was -87.9% (active); with UO-31 renal, -98.1% (active); in the experiment on TK-10 renal it was -60% (active); with ACHN renal, -98.9% (active); in the experiment with CAKI-1 renal, -9.04% (active); in the experiment with A498 renal, 98.4%. The growth in the experiment on CCRF-CEM leukemia was -75.8% (active); in the experiment on MOLT-4 leukemia, -68.1% (active).
